# According to PubChem BioAssay (NCATS):
# Results filed as inconclusive are left out. A call without a number means that no potency is given here. Active and inactive are the calls of the source. Calls come from the whole dose curve; as a rule, active = well fitted curve in the direction sought with a large enough effect; inconclusive = small, poorly fitted or top-dose-only effect, or another doubt; inactive = no such curve, though single readings can be large; an effect the other way counts as inactive or inconclusive.
# Assays:
# [1] = Confirmation and Secondary Assay for Modulators of Hemoglobin Beta Chain Splicing at IVS2 705 locus (AID 930);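 note: HeLa cells stably expressing the EGFP-705 splicing reporter; GFP fluorescence per well restored by corrected splicing of the IVS2-705 intron in EGFP; series mostly up to about 46 µM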
# In short: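 Read-out: total peak GFP fluorescence per well (488 nm excitation, 500-520 nm emission) by laser-scanning cytometry. Cells: HeLa EGFP-705 splicing reporter, 2 days compound exposure in Optimem/2% FCS.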
# [2] = target: DNA dC->dU-editing enzyme APOBEC-3G (Homo sapiens) (UniProt Q9HC16); assay: qHTS for inhibitors of Vif-A3G interactions: Validation (AID 588379)
# In short: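 HeLa cells stably expressing Vif and A3G-eYFP, 700 cells/well, incubated overnight at 37 deg C, then exposed to compound overnight at 37 deg C. Inhibition of Vif-mediated degradation read as increased yellow fluorescence (Ex 488/Em 500-530) by laser-scanning cytometry.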
# [3] = target: Muscarinic acetylcholine receptor M1 (Rattus norvegicus) (UniProt P08482); assay: qHTS Assay for Antagonists of Acetylcholine Muscarinic M1 Receptor: Kinetic Measurement of Intracellular Calcium Response (AID 943); note: series mostly up to about 35 µM; nearly all actives have a fitted effect of over 75% in size
# In short: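 CHO cells expressing rat M1 receptor, Fluo-4 loaded, preincubated 10 min with compound, then stimulated with EC80 carbachol (100 nM final). Kinetic calcium fluorescence over 4 min; response taken as peak over basal signal.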
# [4] = target: Muscarinic acetylcholine receptor M1 (Rattus norvegicus) (UniProt P08482); assay: qHTS Assay for Antagonists of Acetylcholine Muscarinic M1 Receptor: Measurement of IP-One Response (AID 944); note: nearly all actives have a fitted effect of over 75% in size
# In short: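 CHO cells stably expressing rat M1, pretreated 10 min with compound, then stimulated 30 min with carbachol at EC80 (200 nM) in LiCl-containing buffer pH 7.4; IP1 accumulation read by HTRF competition (665/620 nm).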
# Sequence of Muscarinic acetylcholine receptor M1 (Rattus norvegicus) (P08482 whole entry, looked up): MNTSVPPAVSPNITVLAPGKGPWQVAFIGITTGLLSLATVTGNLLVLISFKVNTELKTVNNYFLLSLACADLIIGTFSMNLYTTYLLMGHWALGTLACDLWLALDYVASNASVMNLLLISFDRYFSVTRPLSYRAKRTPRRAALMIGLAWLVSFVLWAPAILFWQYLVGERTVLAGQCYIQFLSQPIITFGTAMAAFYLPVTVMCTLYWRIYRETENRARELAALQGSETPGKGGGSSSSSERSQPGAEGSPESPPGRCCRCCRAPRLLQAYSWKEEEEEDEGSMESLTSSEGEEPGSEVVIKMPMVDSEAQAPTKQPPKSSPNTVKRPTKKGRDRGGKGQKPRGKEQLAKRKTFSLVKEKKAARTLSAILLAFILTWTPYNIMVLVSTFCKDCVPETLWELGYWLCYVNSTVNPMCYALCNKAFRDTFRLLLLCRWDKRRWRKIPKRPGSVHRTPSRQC
# Sequence of DNA dC->dU-editing enzyme APOBEC-3G (Homo sapiens) (Q9HC16 whole entry, looked up): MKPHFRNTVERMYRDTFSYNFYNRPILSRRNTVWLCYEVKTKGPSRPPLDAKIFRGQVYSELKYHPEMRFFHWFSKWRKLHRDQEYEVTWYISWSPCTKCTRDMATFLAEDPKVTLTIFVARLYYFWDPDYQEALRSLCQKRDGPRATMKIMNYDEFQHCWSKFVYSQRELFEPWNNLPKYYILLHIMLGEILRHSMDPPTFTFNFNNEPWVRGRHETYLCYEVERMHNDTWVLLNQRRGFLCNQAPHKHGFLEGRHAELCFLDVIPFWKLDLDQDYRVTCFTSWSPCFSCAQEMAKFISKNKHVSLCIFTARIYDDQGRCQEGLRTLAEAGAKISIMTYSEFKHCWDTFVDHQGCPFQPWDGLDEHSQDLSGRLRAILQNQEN
smiles,measurement,setting,value
Cc1cccc(CNc2nc(-c3cccnc3)nc3ccccc23)c1,outcome,[1],inactive
Oc1ccc([C@@H]2CNCCc3c2cc(O)c(O)c3Cl)cc1,outcome,[2],inactive
Cc1nnc(SCC2=C(C(=O)O)N3C(=O)[C@@H](NC(=O)Cn4cnnn4)[C@@H]3SC2)s1,Potency,[3],inactive
same,Potency,[4],inactive
